# Active and inactive are the calls of the source.
# Columns and labels:
# [1] = binders of probe aFSTL3 on microarray, primary screen, stem cell growth factor project, biochemical, small-molecule microarray, fluorescence 635/667 (AID 1064); settings: higher = more signal;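 note: measures binding of the biotinylated anti-FSTL3 antibody to printed compounds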
# [2] = binders from COS7 lysate, DM2A8 probe, primary screen, torsin A project, cell lysate, small-molecule microarray, fluorescence 635/667 (AID 1065); settings: higher = more signal, COS7 lysate expressing mutant human TOR1A
# [3] = binders of probe aFGF2 on microarray, primary screen, stem cell growth factor project, biochemical, small-molecule microarray, fluorescence 635/667 (AID 1067); settings: higher = more signal;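 note: measures binding of biotinylated aFGF2 protein to printed compounds on slides; z-score merges feature fluorescence and signal-to-noise across triplicate slides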
# [4] = binders of probe aFGF10 on microarray, primary screen, stem cell growth factor project, biochemical, small-molecule microarray, fluorescence 635/667 (AID 1071); settings: higher = more signal;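 note: score merges 667 nm spot intensity and signal to noise from triplicate slides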
# [5] = molecular target: Neurogenic locus notch homolog protein 2 (Homo sapiens) (UniProt Q04721); assay: Notch2 binders on small-molecule microarrays, primary screen, biochemical, small-molecule microarray, 635 nm fluorescence, stem cell growth factors (AID 1073); settings: Notch2 binding, higher = more signal
# Sequence of Neurogenic locus notch homolog protein 2 (Homo sapiens) (Q04721 whole entry, looked up, canonical isoform): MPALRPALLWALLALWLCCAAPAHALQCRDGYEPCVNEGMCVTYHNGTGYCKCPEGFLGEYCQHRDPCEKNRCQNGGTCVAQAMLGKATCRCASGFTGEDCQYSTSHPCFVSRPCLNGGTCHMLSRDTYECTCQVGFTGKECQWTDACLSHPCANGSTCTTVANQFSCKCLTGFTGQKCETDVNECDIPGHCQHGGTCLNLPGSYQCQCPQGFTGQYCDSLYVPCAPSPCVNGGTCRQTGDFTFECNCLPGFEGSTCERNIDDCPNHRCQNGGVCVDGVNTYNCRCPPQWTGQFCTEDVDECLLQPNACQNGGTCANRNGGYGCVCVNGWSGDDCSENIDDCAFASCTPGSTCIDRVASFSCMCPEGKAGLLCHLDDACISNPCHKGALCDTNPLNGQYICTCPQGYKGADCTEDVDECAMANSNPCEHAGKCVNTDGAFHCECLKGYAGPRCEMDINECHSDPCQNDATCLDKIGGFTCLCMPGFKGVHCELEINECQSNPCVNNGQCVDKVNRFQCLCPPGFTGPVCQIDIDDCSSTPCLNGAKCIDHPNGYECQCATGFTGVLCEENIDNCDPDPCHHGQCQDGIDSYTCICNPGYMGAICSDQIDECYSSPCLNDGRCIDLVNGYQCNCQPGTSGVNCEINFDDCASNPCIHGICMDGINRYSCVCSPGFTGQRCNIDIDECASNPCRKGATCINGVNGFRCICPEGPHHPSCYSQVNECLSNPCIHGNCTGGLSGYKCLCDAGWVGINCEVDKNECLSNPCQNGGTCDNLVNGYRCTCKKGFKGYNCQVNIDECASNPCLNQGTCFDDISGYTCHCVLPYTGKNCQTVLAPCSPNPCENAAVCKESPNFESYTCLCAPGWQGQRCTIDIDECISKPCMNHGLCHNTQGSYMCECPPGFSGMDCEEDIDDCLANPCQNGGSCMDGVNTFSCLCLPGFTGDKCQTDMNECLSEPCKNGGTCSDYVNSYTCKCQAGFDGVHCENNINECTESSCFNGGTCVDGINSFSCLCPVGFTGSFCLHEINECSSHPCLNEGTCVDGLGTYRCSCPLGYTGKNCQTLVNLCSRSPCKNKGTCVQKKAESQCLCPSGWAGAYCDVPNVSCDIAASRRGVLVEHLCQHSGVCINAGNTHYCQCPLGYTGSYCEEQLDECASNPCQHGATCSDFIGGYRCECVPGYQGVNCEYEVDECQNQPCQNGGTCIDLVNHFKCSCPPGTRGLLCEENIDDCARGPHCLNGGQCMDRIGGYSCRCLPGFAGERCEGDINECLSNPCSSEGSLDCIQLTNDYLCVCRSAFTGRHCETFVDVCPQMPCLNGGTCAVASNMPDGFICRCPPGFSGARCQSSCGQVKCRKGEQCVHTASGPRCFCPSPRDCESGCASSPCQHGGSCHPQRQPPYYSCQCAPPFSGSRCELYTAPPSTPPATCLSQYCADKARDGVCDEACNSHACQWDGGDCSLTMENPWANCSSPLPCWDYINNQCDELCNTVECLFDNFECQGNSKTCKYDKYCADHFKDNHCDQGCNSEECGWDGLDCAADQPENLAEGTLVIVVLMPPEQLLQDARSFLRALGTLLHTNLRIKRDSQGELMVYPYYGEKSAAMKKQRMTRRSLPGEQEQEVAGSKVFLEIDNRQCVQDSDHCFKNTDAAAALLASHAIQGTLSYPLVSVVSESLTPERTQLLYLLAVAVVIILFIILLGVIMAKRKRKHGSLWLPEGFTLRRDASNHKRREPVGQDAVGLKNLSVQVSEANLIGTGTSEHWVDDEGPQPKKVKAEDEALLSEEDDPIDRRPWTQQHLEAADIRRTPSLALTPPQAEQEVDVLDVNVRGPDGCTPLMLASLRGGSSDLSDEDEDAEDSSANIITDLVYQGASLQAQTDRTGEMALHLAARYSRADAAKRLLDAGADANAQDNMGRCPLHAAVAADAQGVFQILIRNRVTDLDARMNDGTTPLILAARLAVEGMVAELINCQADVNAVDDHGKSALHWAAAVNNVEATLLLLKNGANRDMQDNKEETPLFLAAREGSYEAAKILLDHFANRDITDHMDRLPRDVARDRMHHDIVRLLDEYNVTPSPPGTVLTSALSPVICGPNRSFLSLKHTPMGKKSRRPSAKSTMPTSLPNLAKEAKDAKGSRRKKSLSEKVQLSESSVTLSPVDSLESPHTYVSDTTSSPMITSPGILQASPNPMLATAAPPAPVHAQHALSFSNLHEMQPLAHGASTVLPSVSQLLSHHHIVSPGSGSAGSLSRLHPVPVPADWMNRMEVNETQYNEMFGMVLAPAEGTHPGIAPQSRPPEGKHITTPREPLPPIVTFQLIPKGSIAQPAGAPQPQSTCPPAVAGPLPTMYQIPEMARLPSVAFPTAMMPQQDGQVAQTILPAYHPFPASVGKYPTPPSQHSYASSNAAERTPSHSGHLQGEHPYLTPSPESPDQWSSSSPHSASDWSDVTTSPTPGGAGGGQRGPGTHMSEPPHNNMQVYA
# [6] = molecular target: Pro-neuregulin-1, membrane-bound isoform (Homo sapiens) (UniProt Q02297); assay: NRG1 binders on small-molecule microarrays, primary screen, psychiatric disease protein project, biochemical, small-molecule microarray, fluorescence 635/667 (AID 1075); settings: NRG1 binding, 635 nm fluorescence, higher = more signal;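 note: score combines 667 nm spot fluorescence with signal to noise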
# Sequence of Pro-neuregulin-1, membrane-bound isoform (Homo sapiens) (Q02297 whole entry, looked up, the tested form may be a part, canonical isoform): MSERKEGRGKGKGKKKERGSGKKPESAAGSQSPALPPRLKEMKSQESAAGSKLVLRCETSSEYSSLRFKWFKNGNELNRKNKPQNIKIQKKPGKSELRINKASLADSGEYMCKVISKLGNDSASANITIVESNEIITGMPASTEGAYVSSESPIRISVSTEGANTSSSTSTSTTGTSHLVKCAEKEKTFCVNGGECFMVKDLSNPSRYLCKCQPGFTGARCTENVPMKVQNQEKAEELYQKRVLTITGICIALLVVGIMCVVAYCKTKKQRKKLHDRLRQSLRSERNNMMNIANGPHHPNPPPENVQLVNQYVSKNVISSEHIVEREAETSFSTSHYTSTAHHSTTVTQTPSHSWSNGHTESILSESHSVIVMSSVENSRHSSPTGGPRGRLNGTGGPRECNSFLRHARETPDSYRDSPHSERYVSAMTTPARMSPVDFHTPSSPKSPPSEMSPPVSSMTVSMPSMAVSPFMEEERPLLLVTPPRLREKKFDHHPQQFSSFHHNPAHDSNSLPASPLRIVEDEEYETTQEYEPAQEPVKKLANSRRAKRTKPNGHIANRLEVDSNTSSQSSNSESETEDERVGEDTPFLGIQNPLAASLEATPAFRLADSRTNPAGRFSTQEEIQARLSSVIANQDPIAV
# [7] = tested on: Neuregulin-1 EGF-like domain; assay: binders of neuregulin-1 EGF-like domain, primary screen, biochemical, small-molecule microarray, 635 nm fluorescence (AID 1081); settings: small-molecule microarray binding, higher = more signal;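 note: binding of the protein to compounds printed on small-molecule microarray slides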
# [8] = FRG1 promoter luciferase signal modulators, primary screen, FRG1 inhibition for FSHD, cell-based, C2C12 myotubes, firefly/Renilla luciferase, luminescence (AID 1084); settings: higher = more signal, called active from +8 up or from −8 down
# [9] = binders of probe aFST on microarray, primary screen, stem cell growth factor project, biochemical, small-molecule microarray, fluorescence 635/667 (AID 1086); settings: higher = more signal;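 note: score merges 667 nm fluorescence with signal-to-noise of each printed compound spot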
# [10] = binders of probe aHhip on microarray, primary screen, stem cell growth factor project, biochemical, small-molecule microarray, fluorescence 635/667 (AID 1087); settings: higher = more signal;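 note: score merges spot fluorescence at 667nm with spot signal to noise ratio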
SMILES,composite z-score [1],composite z-score [2],composite z-score [3],composite z-score [4],composite z-score [5],composite z-score [6],composite z-score [7],z-score [8],composite z-score [9],composite z-score [10]
COC(=O)[C@@H]1CC[C@H](C)[C@@H](c2ccc(C)cc2)N1C(=O)c1ccc(C=NOC[C@@H](O)COCc2ccco2)cc1,0.852,0.239,-0.226,-0.58,-1.83,-0.96,-1.04,0.495 (inactive),-0.72,-0.137
COC(=O)[C@H](C)NC(=O)[C@@H](C)CO,-0.329,1.2,-0.116,0.75,0.591,0.515,1.04,-0.256 (inactive),0.357,0.316
O=C1[C@H]2[C@H]3[C@H](O)[C@H](O)CC(=NOC[C@@H](O)COCc4ccco4)[C@H]3CC[C@H]2C(=O)N1C1CCCCC1,-0.749,2.19,-0.254,-0.39,-0.24,-0.394,0.403,-0.784 (inactive),0.101,-0.156
C[C@@H]1CCC2C(=O)N(Cc3ccccc3)C[C@@H](O)CN2[C@H]1c1ccc(Br)cc1 (stereo not given in full),-0.364,0.381,-0.145,0.84,-0.05,0.0596,0.963,-0.765 (inactive),-0.0584,-0.0618
COC(=O)[C@@]1(Cc2ccccc2)[C@H]2c3cc(C(=O)N4CCCC4)n(Cc4ccccn4)c3C[C@H]2CN1C(=O)c1ccccc1,0.731,0.415,0.589,1.14,1.52,2.18,1.35,2.5 (inactive),1.65,0.257
C=CCNC(=O)[C@H]1[C@@H]2C(=O)O[C@@H](c3ccccc3)[C@@H](c3ccccc3)N2[C@@H](c2ccc(O)cc2)[C@]12C(=O)N(C(=O)OCCOC)c1ccc(C#CC3=CCCCC3)cc12,0.484,1.24,0.008,0.72,1.05,2.03,1.06,-0.829 (inactive),2.01,1.75
CC(C)=NOCc1cccc(-c2cc(-c3ccccc3)no2)c1,-0.575,0.221,-0.0767,0.717,0.0486,0.205,0.345,0.603 (inactive),0.376,0.0024
CC[C@@H](c1ccccc1)n1c(=O)n2n(c1=O)[C@H]1[C@H](O)[C@@H]3O[C@@H]3C(=NOCC=C(C)CCC=C(C)C)[C@H]1CC2,-0.415,0.138,-0.102,0.471,0.8,0.8,0.89,-0.0545 (inactive),0.572,-0.169
CCN1C(=O)[C@H]2[C@H]3[C@H](O)[C@H](O)CC(=NOCC=C(C)CCC=C(C)C)[C@H]3CC[C@H]2C1=O,-0.968,0.689,-0.117,0.923,0.698,0.65,1.07,-0.454 (inactive),0.617,0.183
CCOC(=O)C[C@H]1[C@H](OC(=O)c2cc3ccccc3oc2=O)[C@@H](NC(=O)c2ccc3ccccc3n2)c2cc(OCCCO)ccc2N1C(=O)c1ccccc1,-0.189,0.459,-0.0455,0.706,0.302,0.0269,0.736,0.331 (inactive),0.353,-0.383
COc1ccc(COC(=O)NN=C2C[C@@H](O)[C@@H](O)[C@@H]3[C@@H]4C(=O)N(Cc5ccc6c(c5)OCO6)C(=O)[C@@H]4CC[C@@H]23)cc1,1.58,0.43,0.0203,-0.0669,-0.732,-0.424,0.146,-0.918 (inactive),1.18,0.0722
Cc1ccc(S[C@]2(C(=O)O)CC(=O)N(Cc3ccccc3)[C@@H]2c2ccc(CO)cc2I)cc1,0.481,-0.421,-0.0494,-0.333,-0.143,1.8,1.03,-0.406 (inactive),-0.255,-0.0994
CC(C)=CCCC(C)=CCON=C1[C@H]2CCn3c(=O)n(C)c(=O)n3[C@H]2[C@H](O)[C@@H]2O[C@H]12,-0.315,0.491,-0.156,0.585,0.38,0.763,1.05,-0.713 (inactive),0.412,-0.0673
COc1ccc(COC(=O)NN=C2C[C@@H](O)[C@@H](O)[C@@H]3[C@@H]4C(=O)N(c5ccc(F)cc5F)C(=O)[C@@H]4CC[C@@H]23)cc1,0.827,0.515,-0.0342,-0.299,-0.392,0.0565,-1.13,-0.138 (inactive),0.562,0.168
CC(C)C[C@@H]1NC(=O)[C@H]2C[C@@H](C(=O)NCCCCCCN(C)C)[C@@H](c3cccc(OCCO)c3)N2C1=O,0.293,1.55,-0.0173,0.789,0.873,0.528,0.781,3.77 (inactive),0.256,-0.156
CC(CCN1CCc2nc(-c3ccccc3)c(-c3ccccc3)cc2C1)=NOC[C@@H](C)[C@H](OCc1ccccc1)C(C)C,-0.0574,-1.01,-0.172,-0.756,-1.63,0.0189,-0.0462,0.764 (inactive),-0.32,-0.206
O=C(CS)NCCCCCNC(=O)[C@H]1C[C@H]2C(=O)N3CCC[C@H]3C(=O)N2[C@H]1c1cccc(OCCO)c1,0.32,1.52,-0.0718,0.564,-0.0686,0.665,1.35,0.556 (inactive),0.442,0.0274
CO[C@@H]1COC(=O)[C@H](C)NC(=O)[C@@H](C)COC(=O)CCC[C@H]1C,-0.438,0.402,-0.116,0.686,0.183,-0.0231,1.13,0.227 (inactive),-0.163,-0.0296
COc1cccc([C@@H]2Oc3ccc(Br)cc3C(=O)[C@H]2O)c1,-0.614,0.291,-0.0291,0.783,0.458,0.297,0.972,3.62 (inactive),0.0846,0.235
COc1ccccc1CN1C(=O)c2ccccc2[C@@]2(Cc3ccccc3N(C(C)C)C2=O)[C@@H]1c1ccc(CO)cc1,-0.111,-0.336,-0.186,-0.689,-0.294,-0.0492,-0.723,-2.45 (inactive),0.351,-0.374
Cc1cc(C)c(-c2cc([C@H](C)ON=C3[C@H]4CCn5c(=O)n(-c6ccccc6)c(=O)n5[C@H]4[C@H](O)[C@@H]4O[C@H]34)on2)c(C)c1,-0.437,1.55,0.0168,0.481,0.471,0.463,0.0257,-0.793 (inactive),0.484,0.0024
COC(=O)C1=C(C)[C@@H](O)[C@@H](C)[C@H](c2c(OC)c(OC)c(C)c(OC)c2OC)O1,-0.511,0.487,-0.131,0.166,0.239,-0.412,0.0778,-0.298 (inactive),0.0017,-0.0645
COc1ccc(OC[C@H]2Cc3c(-c4ccccc4)nc4c(c3CO2)CN(CCOc2ccccc2)CC4)cc1,-0.133,0.228,-0.172,0.79,1.16,0.679,1.11,0.114 (inactive),0.491,-0.0618
COC(=O)[C@H](C)NC(=O)CCC1CC(OC(=O)NCc2cccc3ccccc23)CC2(CCCC(COC(=O)NCCc3ccc(Cl)cc3)O2)O1 (stereo not given in full),-0.489,-0.0486,-0.0788,0.487,1.09,0.567,0.73,1.93 (inactive),0.171,-0.0994
O=C1C[C@@H](O)[C@@H](O)[C@@H]2[C@@H]3C(=O)N(Cc4ccc5c(c4)OCO5)C(=O)[C@@H]3CC[C@@H]12,-0.612,0.196,-0.149,0.833,0.651,-0.13,0.568,0.324 (inactive),0.278,0.065
CS(=O)(=O)CCOC(=O)C1=CC(CCCO)=CC(c2cccs2)N(Cc2cccc(OC(F)(F)F)c2)C=C1C(=O)OCCS(C)(=O)=O (stereo not given),-0.215,1.76,-0.0753,0.0557,1.14,1.8,1.14,-0.176 (inactive),0.425,-0.191
C=C(/C(=C/C[C@@H](OC(=O)c1ccncc1)c1ccc(OCCO)cc1)c1cnc2ccccc2c1)C(C)C,-0.342,-0.0128,-0.186,0.128,0.772,0.562,0.694,-2.27 (inactive),0.201,0.0206
